Most compounds without a hit are left out; they make up all but 1.1% or so of the library.
RXFP1 antag = blocks the human relaxin receptor RXFP1; HEK293-RXFP1, relaxin-stimulated cAMP HTRF, 30 min; hits give low values; 350,000 tested, 0.59% active; activity change, negative = inhibition, % at 57.5 µM; Q9HBX9;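 active means activity change of -60% or lower, but not beyond a set lower limit; inconclusive means change between -60% and -40%, or beyond the set limit; inactive means change above -40%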; further: on the % scale 0 is the no-effect control and ±100 the full control effect
Target sequence (Q9HBX9 whole entry, looked up): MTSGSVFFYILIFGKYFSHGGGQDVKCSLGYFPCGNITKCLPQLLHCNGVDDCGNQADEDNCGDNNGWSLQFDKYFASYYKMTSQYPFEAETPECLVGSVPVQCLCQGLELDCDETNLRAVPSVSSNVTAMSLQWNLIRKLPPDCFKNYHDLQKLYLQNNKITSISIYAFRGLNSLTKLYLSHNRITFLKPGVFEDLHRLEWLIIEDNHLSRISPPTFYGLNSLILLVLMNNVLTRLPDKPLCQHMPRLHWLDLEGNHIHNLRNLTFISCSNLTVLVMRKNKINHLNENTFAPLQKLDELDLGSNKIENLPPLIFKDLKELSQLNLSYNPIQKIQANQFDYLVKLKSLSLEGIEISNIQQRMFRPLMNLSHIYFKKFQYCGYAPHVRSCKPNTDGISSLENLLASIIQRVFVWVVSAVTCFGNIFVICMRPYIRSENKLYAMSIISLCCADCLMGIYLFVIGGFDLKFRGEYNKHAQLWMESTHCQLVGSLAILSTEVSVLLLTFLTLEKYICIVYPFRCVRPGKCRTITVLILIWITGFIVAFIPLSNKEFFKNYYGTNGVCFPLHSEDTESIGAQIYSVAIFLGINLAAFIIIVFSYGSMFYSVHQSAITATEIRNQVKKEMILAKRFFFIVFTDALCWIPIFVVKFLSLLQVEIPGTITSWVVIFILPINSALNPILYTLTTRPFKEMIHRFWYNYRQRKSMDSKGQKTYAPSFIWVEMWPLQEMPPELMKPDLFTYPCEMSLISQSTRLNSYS
gsp ag = agonists of gsp mutant (McCune-Albright syndrome); gsp mutant cells, cAMP HTRF, 30 min; Potency, µM (doses to about 76.9 µM), without a hit: at the highest dose activation (cAMP increase), most hits filed as activators; 340,000 tested, 0.13% active; active means well fitted activation curve with a large enough effect; inconclusive means small, poorly fitted or top-dose-only effect, or another doubt; inactive means no such curve, though single readings can be large or run the other way; cell line not stated here;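 further: phosphodiesterase inhibitor Ro 20-1724 added with compounds to block cAMP breakdown; potency means the concentration at half of the fitted maximal effect; nearly all actives have a fitted effect of over 60% in size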
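Cells in DMEM/10% FBS with G418 were pretreated with compounds in DMSO plus […] (300 uM stock) for 30 min at 37C. cAMP was measured by HTRF (cAMP-d2 plus anti-cAMP antibody-K) after 30 min at room temperature.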
gsp antag = gsp mutant antagonism | Potency, µM (doses to about 76.9 µM), for the others: at the top dose activity change, negative = inhibition, most hits filed as inhibitors | 340,000 tested, 0.4% active | AID 624288 | gsp-mutant cells, cAMP HTRF, 30 min; calls by dose curve; cell line not stated here;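 further: intracellular cAMP measured with PDE inhibitor Ro 20-1724 present during compound exposure; potency means the concentration at half of the fitted maximal effect; on the % scale 0 is the no-effect control and ±100 the full control effect; nearly all actives have a fitted effect of over 65% in size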
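Cells in G418 medium, seeded 16-24 h, 37C; buffer exchange to DPBS + 1 mM CaCl2, 0.5 mM MgCl2, 0.05% BSA; cpds in DMSO + […] (300 uM stock), 30 min 37C; HTRF cAMP detection.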
S-ASM inh = inhibitors of human secretory acid sphingomyelinase; 340,000 tested, 0.006% active; Potency, µM (top dose mostly 57.5 µM), without a hit: at the top dose activity change, negative = inhibition, hits mostly inhibitors; placental ASM, HMU-PC fluorogenic substrate, 60 min; P17405; further: potency means the concentration at half of the fitted maximal effect
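Fluorescence read-out (Ex 386 nm, Em 447 nm) after stopping the reaction at pH 10. Enzyme: ASM from human placenta; substrate HMU-PC0, 9 uM final; 60 min, 37 °C. Compound preincubation 10 min, ambient temperature.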
a7 integrin act = activators of alpha7 integrin expression for muscular dystrophy | alpha7betagal myoblasts, beta-gal FDG fluorescence, 48 h | Potency, µM (top dose mostly 38.3 µM), inactives show at the top dose activation, actives largely listed as activators | 350,000 tested, 0.064% active | AID 624291;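 further: potency means the concentration at half of the fitted maximal effect; 100% = response of the positive control SU9516; nearly all actives have a fitted effect of over 60% in size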
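alpha7betagal+/- myoblasts (passage 13, 250/well) treated 48 h at 37C with compounds at 1:260 dilution of DMSO stock. Lysed, then beta-galactosidase activity read as FDG fluorescence (ex 480/em 540) after 30 min, with pre-read for autofluorescence.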
RXFP1 ag = activates the human relaxin receptor RXFP1; HEK293T-RXFP1 cAMP TR-FRET, 30 min; response scale: percent of porcine relaxin response, buffer zero; Potency, µM (highest dose often 57.5 µM), inactives show at the top dose activation, hits mostly activators; 370,000 tested, 0.3% active; AID 2676; further: potency means the concentration at half of the fitted maximal effect; on the % scale 0 is the no-effect control and ±100 the full control effect; nearly all actives have a fitted effect of over 60% in size
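cAMP rise read by TR-FRET after 30 min, 37C compound exposure (up to 58 uM) in RXFP1-transfected HEK293 cells with Ro 20174 present. EC50 from Hill-equation fits, with 29 nM porcine relaxin as 100% and buffer as basal.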
An asterisk follows results filed as active; ? = inconclusive; nt = no result given; [ ] = another dose, or the depositor's remark. Unless noted, the call rests on the fitted dose curve; in most records, active means well fitted curve in the direction sought with a large enough effect; inconclusive means small, poorly fitted or top-dose-only effect, or another doubt; inactive means no such curve, though single readings can be large; an effect the other way counts as inactive or inconclusive.

SMILES	RXFP1 antag	gsp ag	gsp antag	S-ASM inh	a7 integrin act	RXFP1 ag
N#CC1=C2SCN(Cc3ccccc3)CN2C(=O)CC1c1cccs1 (centres undefined)	7	?	6%	5%	-15%	25µM*
O=C(Nc1ccc2nc(SCC(=O)N3CCOCC3)sc2c1)c1ccccc1Cl	-64*	nt	nt	nt	nt	0%
COc1ccc(NC(=O)c2c(NCc3cccc(F)c3)sc3c2CCC3)c(OC)c1	-62*	nt	nt	nt	nt	1%
O=C(c1ccc(-c2ccc([N+](=O)[O-])cc2)o1)N1CCCC(C(F)(F)F)C1 (centres undefined)	-13	6%[15.4 µM]	-15%	5%	2%	5%
CO/N=C/c1ccc(N2CCN(C(=O)c3ccc(F)cc3)CC2)c([N+](=O)[O-])c1	-5	25%	35µM*	-11%	12%[7.66 µM]	0%
Clc1cccc(-c2ccc(CNCCSc3nnnn3-c3ccccc3)o2)c1	-19	nt	nt	nt	nt	1%
CN(C)c1ccc(-c2nnc3n(Cc4ccccc4)c(=O)c4ccccc4n23)cc1	-9	nt	nt	nt	nt	0%
CN(C)CCCOC1(Cc2ccccc2)CCCCCC1	-7	nt	nt	nt	nt	nt
Clc1ccc2c(c1)-c1nnc(Br)n1-c1ccccc1S2	-12	2%	20µM*	-5%	-9%	1%
CC(=O)N1CCc2cc(Br)cc(S(=O)(=O)NCCc3cccc(C)c3)c21	-16	nt	nt	nt	nt	2%
Cc1nnc(SCc2nnc(-c3cccs3)o2)n1Cc1ccccc1	-20	4%[15.4 µM]	9%	3%	4%	-2%
COc1ccccc1NC(=O)c1oc2ccccc2c1NC(=O)Cc1ccccc1	-14	nt	nt	nt	nt	16%
COc1ccccc1-c1c(-c2ccc(OCC(=O)NN)cc2O)n[nH]c1C(F)(F)F	-10	34%	6%	-1%	14%	1%
COC(=O)C(=O)C/C(=N/Nc1ncnc2ccccc12)c1ccc(Cl)cc1	3	13%[15.4 µM]	-15%	-18%	10µM*	5%
S=c1[nH]nc(Cn2nnc3ccccc32)n1-c1ccc(Cl)cc1	2	-3%	10%	-1%	0%	8%
CCC(=O)Nc1ccc(NC(=O)CSc2nc3c(c(=O)n(C)c(=O)n3C)n2CC)cc1	21	47%[15.4 µM]	22%	18%	-41%	16µM*
O=[N+]([O-])c1ccc(OC(F)F)c(/C=N/n2cnnc2)c1	-14	6%[15.4 µM]	2%	2%	-32%	-1%
Cc1cccc(NC(=O)CN2CCN(C(=O)c3ccc(-c4nc5ccccc5s4)o3)CC2)c1C	-33	-13%[15.4 µM]	?	-13%	-16%	0%
COc1cc(C(=O)NCC2CCCO2)ccc1OCc1ccc(Cl)cc1Cl (centres undefined)	-33	-33%[15.4 µM]	-8%	2%	6%	1%
O=C(CN1C(=O)c2ccccc2C1=O)Nc1ccc(N2CCOCC2)cc1	-7	20%	3%	-2%	1%	-1%
COc1ccc(OCC(O)CNC(C)c2ccccc2)cc1 (centres undefined)	7	13%	-5%	-4%	-17%	5%
Cc1nnc(Sc2cc(NCCO)c([N+](=O)[O-])c3nonc23)s1	-82*	?	?	-4%	-60%	20%
O=C(N/N=C/c1ccccc1C(=O)O)c1cc(-c2ccc3c4c(cccc24)CC3)n[nH]1	-65*	2%[15.4 µM]	-14%	-10%	-2%	0%
CCCC(O)(c1ccc(CC)cc1)C(CN1CCOCC1)c1ccccc1 (centres undefined)	-62*	-9%[15.4 µM]	1%	2%	-57%	-3%
CCc1ccc(-c2nc(NC(=O)c3ccc(OCC(=O)Nc4ccc(F)cc4)c(OC)c3)sc2C)cc1	9	?	20%	3%	-29%	32µM*
SMILES	RXFP1 antag	gsp ag	gsp antag	S-ASM inh	a7 integrin act	RXFP1 ag
CC(C)OP(=O)(CP(=O)(OC(C)C)OC(C)C)OC(C)C	-13	nt	nt	nt	nt	nt
CN(C(=O)CSc1nc2scc(-c3ccccc3)c2c(=O)[nH]1)c1ccccc1	-64*	-8%	?	3%	?	nt
O=C(c1nnsc1S(=O)(=O)c1ccc(Cl)cc1)N1CCOCC1	21	1%[15.4 µM]	2%	0%	-69%	-1%
COc1cc(/C=C2\SC(=Nc3ccccc3)N(CCc3c[nH]c4ccccc34)C2=O)ccc1OC(C)C(=O)O (centres undefined)	-17	8%[15.4 µM]	35µM*	-12%	25%	-3%
Fc1ccc(Nc2nc3nonc3nc2Nc2cccc(C(F)(F)F)c2)cc1	-74*	nt	nt	nt	nt	0%
CCn1c(=O)c([N+](=O)[O-])c(NCCc2ccccc2)c2ccccc21	-10	-8%	40µM*	-18%	-7%	0%
O=Cc1ccc(O)c(O)c1O	-5	nt	nt	nt	nt	nt
COc1cc(NC(=O)C2C3C=CC(C3)C2C(=O)O)ccc1NC(=O)c1ccccc1 (centres undefined)	-11	-14%[15.4 µM]	-4%	6%	8.9µM*	-2%
NC1=NC(c2ccc(Cl)cc2)C(C(=O)c2ccccc2)N1 (centres undefined)	1	15%	-2%	3%	?	0%
CCn1c(SCC(=O)Nc2nccs2)nnc1-c1ccc(S(=O)(=O)N2CCCCCC2)cc1	8	20%	40µM*	3%	-37%	1%
CCCn1nc([N+](=O)[O-])c(C(C#N)c2nc3ccccc3s2)c(Cl)c1=O (centres undefined)	-33	17%	32µM*	-19%	-50%	-3%
CC(C)OCCCNC(=O)NC(=O)c1ccc(Cl)cc1	-18	-6%[15.4 µM]	9%	-1%	9%	0%
Cc1ccc([C@H]2Nc3ccc(S(=O)(=O)Nc4cccc(Cl)c4C)cc3[C@H]3C=CC[C@H]32)cc1	-62*	nt	nt	nt	nt	2%
CCOc1ccc(C(C)=O)cc1CN1C(=O)NC2(CCCCCC2)C1=O	-101*	?	4%	4%	16%	-1%
O=C(c1cccn1-c1nnc(N2CCCC2)s1)N1CCN(c2ccccc2)CC1	2	nt	nt	nt	nt	5%
CCOc1ccc(C(=O)N(Cc2ccc(C(C)C)cc2)Cc2ccco2)cc1	-79*	nt	nt	nt	nt	3%
COc1cc(NC(c2ccccc2)c2ccccc2)cc(OC)c1OC	-3	0%[15.4 µM]	11µM*	6%	11%	1%
Cc1cc(C)c2nc(N(CCCN(C)C)C(=O)c3ccc(S(=O)(=O)N4CC(C)OC(C)C4)cc3)sc2c1 (centres undefined)	-29	-11%[15.4 µM]	5%	-2%	-45%	0%
O=C1NC2CCCCN2C12CCN(CCCN1c3ccccc3CCc3ccc(Cl)cc31)CC2 (centres undefined)	-74*	nt	nt	nt	nt	nt
O=C1CSc2ccc(C(=O)N3CCCCC3)cc2N1	0	-18%	nt	nt	5%	nt
COc1cc(C(=O)Nc2nc(-c3ccc(Cl)cc3)c(C)s2)ccc1OCC(=O)Nc1ccc(F)cc1	-9	?	17%	3%	-48%	20µM*
Cc1ccccc1C(=O)OCC(=O)Nc1cccc(S(=O)(=O)N2CCCCC2)c1	-1	-2%	nt	nt	13%	nt
CS(=O)(=O)c1ccccc1-c1nnc(NC(=O)c2cccc(N3C(=O)CCC3=O)c2)o1	-76*	-14%[15.4 µM]	7%	3%	11%	0%
